Test [1] deals with Gonadotropin-releasing hormone receptor (Homo sapiens) (UniProt P30968). As to the kind of experiment: Human gonadotropin-releasing hormone receptor (GnRHR) small molecule agonists, calcium flux assay in GnRHR-HEK293 cells (AID 1920063). Also: nearly all actives have a fitted effect of over 35% in size. Also: potency is read from the fitted curve at half-maximal effect. An outline of the steps:
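Compounds dissolved in DMSO are pin-transferred onto dye-loaded GnRHR-HEK293 cells, which were seeded 18 h before at 37 C/5% CO2. Calcium signal is read as fluorescence intensity at 1 s intervals for 3 min.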

The target in test [2] is KiSS-1 receptor (Homo sapiens) (UniProt Q969F8). The test can be described thus: Human kisspeptin (KISS1R) small molecule agonists, calcium flux assay in KISS1R-HEK293 cells (AID 1920064; active = well fitted activation curve with a large enough effect in the repeat runs; also: potency is read from the fitted curve at half-maximal effect). The method, boiled down:
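Cell line: HEK293, stable human KISS1R. Dye loading 1 h at 37 C after 18 h culture. Read: kinetic fluorescence, 480/540 nm, 3 min at 1 s intervals.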
In general terms: Calcium flux is commonly read through the fluorescence of an indicator in the cells.

Test [3] in a line: G protein-coupled receptor (GPCR) small molecule agonists, calcium flux assay: HEK293 wild type cell line counter screen (AID 1920065). Also: potency is read from the fitted curve at half-maximal effect. An outline of the steps:
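Tox21 10K compounds, 15 concentrations each in triplicate, pin-transferred in DMSO onto dye-loaded cells; kinetic read at 480/540 nm for 3 min, 1 s intervals.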

Test [4] is described as follows: p53 small molecule agonists, cell-based qHTS assay with rat liver microsomes (AID 1963578). The method, boiled down:
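Metabolic activation by rat liver microsomes and NADPH, each 0.5 mg/mL final, added right after compounds to p53RE-bla reporter cells (4,000/well, plated 5 h earlier). 16 h at 37 C, then LiveBLAzer substrate for 2 h at room temperature in the dark; fluorescence read-out.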
Background: Quantitative high-throughput screening tests each substance at several concentrations.

Test [5] in a line: p53 small molecule agonists, cell-based qHTS assay with rat liver microsomes: qHTS cell viability counter screen (AID 1963580). Also: nearly all actives have a fitted effect of over 45% in size. The method, boiled down: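 After the beta-lactamase ratio was read, CellTiter-Glo was added to the same wells and luminescence measured at 30 min; cells had been treated 16 h at 37 C with compounds, rat liver microsomes and NADPH (0.5 mg/mL final each).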

A short description of test [6]: p53 small molecule agonists, cell-based qHTS assay: qHTS cell viability counter screen (AID 1963581). Also: nearly all actives have a fitted effect of over 45% in size. An outline of the steps:
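ATP content measured by luminescence in HCT-116 p53RE-bla cells treated 16 h at 37 C, same wells as the reporter screen.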

For test [7], the target named is 5-hydroxytryptamine receptor 2A (Homo sapiens) (UniProt P28223). As to the kind of experiment: 5-hydroxytryptamine receptor 2A (HTR2A) small molecule antagonists, cell-based qHTS assay (AID 1963586). Also: nearly all actives have a fitted effect of over 45% in size. An outline of the steps:
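CHO cells stably expressing human HTR2A were plated for 18 h at 37 C, then loaded with calcium dye for 1 h. Compounds were preincubated 5 min at room temperature before DOI (4 nM solution) was added. Kinetic fluorescence was read for 3 min.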

The target is the same in test [8]. As to the kind of experiment: 5-hydroxytryptamine receptor 2A (HTR2A) small molecule agonists, cell-based qHTS assay (AID 1963587). Also: nearly all actives have a fitted effect of over 30% in size. Also: potency is read from the fitted curve at half-maximal effect. An outline of the steps:
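CHO cells stably expressing human HTR2A, plated 18 h, loaded with calcium dye 1 h at 37 C. Agonist mode: compounds added and intracellular calcium fluorescence recorded kinetically for 2 min at 1 sec intervals.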

For test [9], the target named is Muscarinic acetylcholine receptor M1 (Homo sapiens) (UniProt P11229). The test can be described thus: Cholinergic receptor muscarinic 1 (CHRM1) small molecule antagonists, cell-based qHTS assay (AID 1963588). Also: nearly all actives have a fitted effect of over 40% in size. The method, boiled down:
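Compounds were tested at 15 concentrations in three independent runs. Dye-loaded CHRM1-CHO cells were exposed 5 min at room temperature before stimulation by acetylcholine added at 50nM. Intracellular calcium was read kinetically on FDSS for 3 min.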

For test [10] the target is unchanged. As to the kind of experiment: Cholinergic receptor muscarinic 1 (CHRM1) small molecule agonists, cell-based qHTS assay (AID 1963589). Also: nearly all actives have a fitted effect of over 35% in size. An outline of the steps:
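Homogeneous fluorescence calcium flux, agonist mode. Human M1-expressing CHO cells; compound dosed at 15 concentrations, three independent runs; signal sampled every 1 sec.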

Test [11] addresses Beta-2 adrenergic receptor (Homo sapiens) (UniProt P07550). As to the kind of experiment: Adrenergic beta2 receptor (ADRB2) small molecule antagonists, cell-based qHTS assay (AID 1963592). Also: series mostly up to about 92 µM; nearly all actives have a fitted effect of over 50% in size. The method, boiled down: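 Assay format: CHO-ADRB2 cells, 18-20hr seeding at 37C/5% CO2, then compound plus 1nM isoproterenol agonist mix for 0.5hr RT. Homogeneous time-resolved fluorescence cAMP detection after 1hr, expressed as 665/615 nm ratio.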

In test [12] the target is D(2) dopamine receptor (Homo sapiens) (UniProt P14416). As to the kind of experiment: Dopamine D2 receptor (DRD2) small molecule agonists, cell-based qHTS assay (AID 1963594). Also: nearly all actives have a fitted effect of over 35% in size. An outline of the steps: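 HEK293 cells stably expressing human DRD2, pre-treated with PDE inhibitor Ro20-1724 (0.1 mM final) and compound 10 min at room temperature, then stimulated with NKH477 (200nM […]) for 30 min. cAMP read by HTRF (665/620 nm).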
Sequence of D(2) dopamine receptor (Homo sapiens) (P14416 whole entry, looked up): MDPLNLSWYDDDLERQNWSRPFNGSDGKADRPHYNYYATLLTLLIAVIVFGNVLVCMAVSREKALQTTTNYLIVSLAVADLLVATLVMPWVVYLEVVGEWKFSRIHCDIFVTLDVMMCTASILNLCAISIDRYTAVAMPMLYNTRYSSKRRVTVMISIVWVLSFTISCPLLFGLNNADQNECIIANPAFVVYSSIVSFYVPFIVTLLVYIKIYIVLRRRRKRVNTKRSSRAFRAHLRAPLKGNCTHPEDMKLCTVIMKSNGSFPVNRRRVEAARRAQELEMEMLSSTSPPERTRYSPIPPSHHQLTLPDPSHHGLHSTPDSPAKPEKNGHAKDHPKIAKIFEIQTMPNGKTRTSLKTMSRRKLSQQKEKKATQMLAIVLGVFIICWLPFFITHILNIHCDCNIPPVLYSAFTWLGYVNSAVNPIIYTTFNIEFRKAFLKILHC

Test [13] has the same target. As to the kind of experiment: Dopamine D2 receptor (DRD2) small molecule antagonists, cell-based qHTS assay (AID 1963595; active = well fitted inhibition curve with a large enough effect in the signal ratio in the repeat runs, with a control signal flat; the % refers to the signal ratio; also: potency is read from the fitted curve at half-maximal effect). The method, boiled down:
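Readout: HTRF cAMP, cAMP-d2 competing with cellular cAMP for anti-cAMP cryptate, read after 1 h. Cells: DRD2-HEK293. Conditions: 0.1 mM Ro20-1724, 12 nM quinpirole, 200 nM NKH477, 30 min RT.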

Test [14] in a line: p53 small molecule agonists, cell-based qHTS assay with human liver microsomes (AID 1963577).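 Also: p53 response element beta-lactamase reporter cells with liver microsomes plus NADPH.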 The method, boiled down: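 With metabolic activation: human liver microsomes (0.5 mg/mL final) plus NADPH (0.5 mg/mL final) added alongside compounds to p53RE-bla cells; 16 h 37 C exposure; beta-lactamase read by LiveBLAzer fluorescence.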
Test [15] is described as follows: p53 small molecule agonists, cell-based qHTS assay with human liver microsomes: qHTS cell viability counter screen (AID 1963579). Also: nearly all actives have a fitted effect of over 45% in size. Also: potency is read from the fitted curve at half-maximal effect. An outline of the steps: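 Metabolic activation used human liver microsomes and NADPH, both 0.5 mg/mL final, over 16 hours at 37 C on p53RE-bla cells (4,000/well). Cytotoxicity measured by CellTiter-Glo luminescence, 30 min at room temperature.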

Test [16] is described as follows: p53 small molecule agonists, cell-based qHTS assay (AID 1963582; active = well fitted activation curve with a large enough effect in the signal ratio in the repeat runs, not every such curve was filed as active; the % refers to the signal ratio). An outline of the steps: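 16 h compound exposure (37 C) of p53 response element–bla cells, preceded by 5 h recovery at 37 C/5% CO2; read-out via LiveBLAzer B/G FRET substrate, 2 h RT, fluorescence intensity.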
The nature of test [17]: cAMP Responsive Elements (CRE) small molecule antagonists, cell-based qHTS assay (AID 1963591; active = well fitted inhibition curve with a large enough effect in the signal ratio in the repeat runs, not every such curve was filed as active; the % refers to the signal ratio). An outline of the steps: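 First, CRE-bla HEK293T cells settled 18 h at 37 C. Next, compound and 0.25 uM final NKH477 were applied for 3 h. Last, LiveBLAzer B/G substrate was loaded for 2 h at room temperature.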
Test [18] deals with Beta-2 adrenergic receptor (Homo sapiens) (UniProt P07550). As to the kind of experiment: Adrenergic beta2 receptor (ADRB2) small molecule agonists, cell-based qHTS assay (AID 1963593).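 Also: CHO cells stably overexpressing human ADRB2.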 An outline of the steps:
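CHO cells stably over-expressing ADRB2 were plated overnight at 37C, then dosed with compounds plus a stimulation mix containing 100uM IBMX and 25uM Ro-20-1724 for 0.5hr at room temperature. cAMP was measured by HTRF competition, 1hr.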

Test [19] can be described thus: cAMP Responsive Elements (CRE) small molecule agonists, cell-based qHTS assay (AID 1963590). The method, boiled down:
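HEK 293T cells stably bearing CRE-bla were plated at 2,000 cells per well and rested 18 h. Compounds, positive controls or DMSO were added for 3 h at 37 C. LiveBLAzer B/G substrate was then loaded for 2 h at room temperature.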

The structures appear in SMILES notation. Values without a mark were called inactive. Inconclusive results are not listed. Active and inactive are the calls of the source. Unless noted, calls follow the shape of the full dose curve.
% is scaled to controls: 0 for no effect and ±100 for the full control effect.

Sequence of 5-hydroxytryptamine receptor 2A (Homo sapiens) (P28223 whole entry, looked up): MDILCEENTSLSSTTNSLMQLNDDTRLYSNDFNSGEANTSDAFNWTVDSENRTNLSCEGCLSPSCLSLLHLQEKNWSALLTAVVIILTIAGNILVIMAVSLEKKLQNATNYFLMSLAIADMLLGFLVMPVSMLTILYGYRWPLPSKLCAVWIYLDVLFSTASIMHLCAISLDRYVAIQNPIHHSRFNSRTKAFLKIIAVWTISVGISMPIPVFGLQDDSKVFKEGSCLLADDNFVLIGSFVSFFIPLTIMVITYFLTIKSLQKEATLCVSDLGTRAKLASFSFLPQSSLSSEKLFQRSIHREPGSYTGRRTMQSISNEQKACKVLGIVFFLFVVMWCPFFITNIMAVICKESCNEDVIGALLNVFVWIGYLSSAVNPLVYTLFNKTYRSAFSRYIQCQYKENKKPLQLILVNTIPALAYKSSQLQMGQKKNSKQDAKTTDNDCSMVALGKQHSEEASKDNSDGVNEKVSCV
Sequence of Beta-2 adrenergic receptor (Homo sapiens) (P07550 whole entry, looked up): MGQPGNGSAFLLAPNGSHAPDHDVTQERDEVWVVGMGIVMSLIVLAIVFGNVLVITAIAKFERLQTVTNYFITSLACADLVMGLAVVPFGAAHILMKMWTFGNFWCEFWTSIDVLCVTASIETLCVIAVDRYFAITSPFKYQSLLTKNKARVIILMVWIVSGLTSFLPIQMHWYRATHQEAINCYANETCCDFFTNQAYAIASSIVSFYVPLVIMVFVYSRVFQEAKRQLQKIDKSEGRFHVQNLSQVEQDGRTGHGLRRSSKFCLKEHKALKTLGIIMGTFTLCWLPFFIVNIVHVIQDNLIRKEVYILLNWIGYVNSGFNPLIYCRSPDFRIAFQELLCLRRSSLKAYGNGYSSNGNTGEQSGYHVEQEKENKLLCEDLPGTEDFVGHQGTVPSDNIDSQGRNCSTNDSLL
Sequence of Gonadotropin-releasing hormone receptor (Homo sapiens) (P30968 whole entry, looked up): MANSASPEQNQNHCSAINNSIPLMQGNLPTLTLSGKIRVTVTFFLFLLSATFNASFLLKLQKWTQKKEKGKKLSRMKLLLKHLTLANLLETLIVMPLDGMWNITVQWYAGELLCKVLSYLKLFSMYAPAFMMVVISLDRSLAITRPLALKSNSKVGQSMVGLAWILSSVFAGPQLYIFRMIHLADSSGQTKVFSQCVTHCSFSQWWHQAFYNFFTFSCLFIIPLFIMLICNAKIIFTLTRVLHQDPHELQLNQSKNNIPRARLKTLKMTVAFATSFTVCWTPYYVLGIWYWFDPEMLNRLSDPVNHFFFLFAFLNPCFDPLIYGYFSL
Sequence of KiSS-1 receptor (Homo sapiens) (Q969F8 whole entry, looked up): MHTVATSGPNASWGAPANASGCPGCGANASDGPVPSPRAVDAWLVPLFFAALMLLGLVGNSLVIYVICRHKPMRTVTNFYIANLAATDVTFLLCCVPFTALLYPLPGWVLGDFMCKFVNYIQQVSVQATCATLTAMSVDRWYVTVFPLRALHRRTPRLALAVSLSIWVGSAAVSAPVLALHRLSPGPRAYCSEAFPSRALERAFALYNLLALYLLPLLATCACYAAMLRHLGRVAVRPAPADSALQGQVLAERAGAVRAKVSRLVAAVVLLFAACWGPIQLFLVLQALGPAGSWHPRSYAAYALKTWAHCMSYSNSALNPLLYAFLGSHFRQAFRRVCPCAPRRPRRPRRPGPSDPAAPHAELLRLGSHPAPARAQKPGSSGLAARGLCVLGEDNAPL
Sequence of Muscarinic acetylcholine receptor M1 (Homo sapiens) (P11229 whole entry, looked up): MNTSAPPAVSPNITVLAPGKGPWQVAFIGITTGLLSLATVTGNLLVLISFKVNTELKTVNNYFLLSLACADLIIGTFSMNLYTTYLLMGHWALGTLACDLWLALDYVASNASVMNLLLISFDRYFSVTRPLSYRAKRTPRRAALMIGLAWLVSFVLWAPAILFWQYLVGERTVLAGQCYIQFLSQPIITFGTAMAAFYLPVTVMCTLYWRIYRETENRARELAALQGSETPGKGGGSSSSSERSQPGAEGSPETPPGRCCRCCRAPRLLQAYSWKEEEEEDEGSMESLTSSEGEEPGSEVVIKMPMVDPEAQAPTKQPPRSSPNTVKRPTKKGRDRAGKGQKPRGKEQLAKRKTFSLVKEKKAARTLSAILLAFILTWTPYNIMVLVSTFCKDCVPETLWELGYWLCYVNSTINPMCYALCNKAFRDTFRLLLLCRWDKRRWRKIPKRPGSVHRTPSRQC

Regarding `COC(=O)C1=C(C)NC(C)=C(C(=O)OCCCN2CCC(c3ccccc3)(c3ccccc3)CC2)C1c1cccc([N+](=O)[O-])c1` (centres undefined), the Potency result in test [1], in test [2], in test [3], in [4], in test [5] and in test [6] was “inactive” each time. Further, the Potency entry in [7], in test [8], in test [9], in [10], in [11] and in test [12] was “inactive” throughout. Moreover, in [13], the Potency entry was “inactive”.

Take `CC(C)(C)c1ccc(OC(=O)c2ccccc2O)cc1`: the Potency result in [1], in test [2], in [3], in [14], in test [15] and in [5] was “inactive” in each case. For the same compound, the Potency result in test [6], in test [16], in [7], in [8], in [9] and in test [10] was “inactive” in each case. For the same compound, the Potency entry in test [11], in test [12] and in [13] was “inactive” in each case.

As for `O=C1OC2(c3ccc(O)cc3Oc3cc(O)ccc32)c2ccc(N=C=S)cc21`, the Potency in test [1] is 14.1 µM (active); in test [2], 44.4 µM (active); in [3], 39.6 µM (active); in test [8] it was 17.7 µM (active). The Potency entry in [15], in test [5], in [6], in test [16], in [9] and in test [17] was “inactive” throughout. Moreover, in test [18], the Potency entry is “inactive”.

For the compound `Cc1cc(Cl)c(C)cc1Cl`, the Potency result in test [1], in test [2], in test [3], in test [5], in test [6] and in test [16] was “inactive” in each case. Further, the Potency result in test [7], in test [8], in test [9], in [19], in test [17] and in test [11] was “inactive” in each case. The Potency entry in test [18] and in [13] was “inactive” throughout.

With `C[C@](N)(Cc1ccc(O)cc1)C(=O)O`, the activity change in test [1] was -1.06% [at 5.22 µM, active compounds read high]. The activation in [2] is -0.73% [at 6.97 µM]; in [3] it was 0.0455% [at 5.23 µM]; in test [14] it was 3.02% [at 5.99 µM]; in [19], -0.0581% [at 8.39 µM]; in test [18], 23.8% [at 8.39 µM]; in test [12] it was -6.61% [at 8.39 µM]. For the same compound, the values for the activity change, negative = cytotoxicity in test [15], in test [5] and in test [6] were 8.09% [at 5.99 µM], -5.36% [at 5.99 µM] and -19.4% [at 5.99 µM], respectively. The activity change, negative = inhibition in [17] was 2.35% [at 8.39 µM]; in [11], 3.74% [at 8.39 µM]; in test [13] it was -5.15% [at 8.38 µM].

Regarding `Fc1ccc(C(c2ccc(F)cc2)N2CCN(C/C=C/c3ccccc3)CC2)cc1`, the Potency entry in test [1], in test [2], in [3], in [5], in [6] and in [12] was “inactive” throughout. Moreover, the Potency in [13] was 16.8 µM (active).

As for `CCCCCCCCOC(=O)c1ccc(O)cc1`, the Potency entry in test [1], in [2], in test [3], in [5], in test [7] and in [9] was “inactive” throughout. Moreover, the Potency result in [10], in test [11], in [12] and in [13] was “inactive” throughout. Moreover, the Potency in [15] was 45.8 µM (active).

These data come from PubChem BioAssay (Tox21).
